Consider 7 compounds from publication PMC5540273 (PLoS ONE, 2017).

Details in all cases: concentration: 1 μM, replicates: in singlicate; n = 1
In experiment [1] the test system is INSRR.
The test system of experiment [2] is INSR.
Experiment [3] has as its system IRAK1.
Experiment [4] deals with IRAK3.
For experiment [5], the system named is IRAK4.
For experiment [6], the system named is ITK.
In experiment [7] the test system is JAK1(JH1domain-catalytic).
The subject of experiment [8] is JAK1(JH2domain-pseudokinase).
The subject of experiment [9] is JAK2(JH1domain-catalytic).
Experiment [10] has as its system JAK3(JH1domain-catalytic).
The subject of experiment [11] is T1, JNK1.
T1 construct: gene MAPK8

In experiment [12] the test system is T2, JNK2.
T2 construct: gene MAPK9

Experiment [13] deals with T3, JNK3.
T3 construct: gene MAPK10

Experiment [14] concerns KIT-autoinhibited.
Experiment [15] concerns KIT.
Experiment [16] has as its system LATS1.
For experiment [17], the system named is LATS2.
The test system of experiment [18] is LCK.
Experiment [19] relates to LIMK1.
Experiment [20] relates to LIMK2.
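Note: KINOMEscan kinase panel screen.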

For `C[C@@H]1CCN(C(=O)CO)C[C@@H]1N(C)c1ncnc2[nH]ccc12`, the “%Inh” value in [1] was 9%; in experiment [2] it was 0%; in experiment [3] it was 0%; in experiment [4], 19%; in experiment [5], 0%; in experiment [6], 0%. In addition, the “%Inh” value came out at 94% in experiment [7]; 21% in experiment [8]; 100% in [9]; 98.8% in experiment [10]; 19% in experiment [11]; 0% in [12]. In addition, the “%Inh” value worked out at 0% in experiment [13]; 0% in experiment [14]; 12% in experiment [15]; 0% in experiment [16]; 16% in experiment [17]; 20% in [18]. In addition, the “%Inh” value worked out at 0% in experiment [19] and 8% in experiment [20].

`COc1ccc(-c2oc3ncnc(N)c3c2-c2ccc(OC)cc2)cc1` [SB-589132]: the “%Inh” value in [1] came to 0%; in [2] it was 0%; in experiment [3], 56%; in [4] it was 15%; in [5], 58%; in [6] it was 19%. Also, the “%Inh” value in experiment [7] is on record as 25%; in [8], 31%; in experiment [9], 1%; in [10], 19%; in [11], 30%; in [12] it was 10%. Further, the “%Inh” value in experiment [13] is 0%; in [14] it was 29%; in experiment [15], 49%; in [16], 100%; in [17], 0%; in experiment [18] it was 54%. Moreover, the “%Inh” value is given as 24% in [19] and 8% in [20].

For the compound `Cn1ccc2ncnc(Oc3ccc(NC(=O)Nc4cccnc4)c(Cl)c3)c21`, the “%Inh” value in experiment [1] amounted to 0%; in experiment [2], 6%; in experiment [3], 0%; in experiment [4], 12%; in experiment [5], 6%; in experiment [6], 11%. Further, the “%Inh” value in [7] was 12%; in experiment [8], 4%; in [9], 0%; in [10], 21%; in experiment [11], 0%; in experiment [12] it was 0%. Also, the “%Inh” value in [13] came out at 0%; in experiment [14], 0%; in experiment [15], 98.7%; in [16] it was 23%; in experiment [17], 0%; in [18], 0%. Also, the “%Inh” value in [19] and in experiment [20] was 0% in each case.

In the case of `Cc1ccc(C)c(NC(=O)NCCNc2ccnc(Nc3ccc(F)cc3)n2)c1` [GSK1379878], the “%Inh” value in experiment [1], in experiment [2], in experiment [3], in experiment [4], in [5] and in experiment [6] was 0% throughout. The “%Inh” value is recorded as 0% in experiment [7]; 0% in experiment [8]; 1% in [9]; 0% in experiment [10]; 13% in experiment [11]; 13% in [12]. In addition, the “%Inh” value in experiment [13] is 2%; in experiment [14], 0%; in [15], 0%; in experiment [16] it was 0%; in experiment [17] it was 0%; in experiment [18], 3%. In addition, the “%Inh” value in experiment [19] and in experiment [20] was 0% each time.

Regarding `Cc1ccc(O)cc1Nc1cc(C(F)(F)F)nc2ccc(-c3ccncc3)cc12` [GW630823], the “%Inh” value in [1] is 0%; in experiment [2] it was 0%; in [3], 0%; in experiment [4], 56%; in [5], 0%; in [6] it was 19%. The “%Inh” value in experiment [7], in experiment [8], in experiment [9], in experiment [10], in experiment [11] and in [12] was 0% each time. In addition, the “%Inh” value in experiment [13] is 0%; in experiment [14], 0%; in experiment [15], 14%; in [16], 0%; in experiment [17], 0%; in [18], 14%. The “%Inh” value in experiment [19] is 21%; in [20], 15%.

As for `COC(=O)c1c(-c2ccccc2)c2cc(Cl)ccc2c(=O)n1Cc1ccc(S(C)(=O)=O)cc1`, the “%Inh” value in experiment [1] is on record as 0%; in [2], 5%; in experiment [3], 11%; in experiment [4], 19%; in experiment [5], 9%; in [6], 21%. Also, the “%Inh” value in experiment [7] is listed as 0%; in [8], 0%; in experiment [9], 5%; in experiment [10] it was 4%; in experiment [11] it was 98.8%; in [12] it was 99.5%. For the same compound, the “%Inh” value in experiment [13] is reported as 99.4%; in experiment [14] it was 0%; in [15] it was 56%; in experiment [16], 30%; in experiment [17], 19%; in experiment [18] it was 13%. In addition, the “%Inh” value in experiment [19] is on record as 1%; in [20], 0%.

Take `O=C(Nc1n[nH]c2nc(-c3ccco3)c(Br)cc12)c1ccc(CN2CCCC2)cc1.O=C(O)[C@H](O)[C@@H](O)C(=O)O` [SB-742352]: the “%Inh” value is 0% in experiment [1]; 0% in experiment [2]; 0% in experiment [3]; 0% in experiment [4]; 0% in experiment [5]; 3% in experiment [6]. The “%Inh” value amounted to 0% in [7]; 1% in experiment [8]; 0% in experiment [9]; 0% in experiment [10]; 0% in [11]; 0% in experiment [12]. The “%Inh” value came out at 0% in [13]; 0% in experiment [14]; 99.2% in experiment [15]; 0% in [16]; 0% in [17]; 47% in experiment [18]. In addition, the figures for the “%Inh” value in experiment [19] and in experiment [20] were 26% and 0%, respectively.
